Data as given in PubChem BioAssay (Tox21).
“And” between values parts separate entries of the source, which are not always exact repeats. Identical values can stand only once. Records with an inconclusive call do not appear. A call without a number means that no potency is given here. The source holds several records for some structures; these can differ, active in one and inactive in another. The source made the active and inactive calls. Unless noted, calls come from the whole dose curve; as a rule, active = well fitted curve in the direction sought with a large enough effect in the repeat runs; inconclusive = weak or mixed curves; inactive = no such curve, though single readings can be large; an effect the other way counts as inactive or inconclusive.

Legend:
[1] = qHTS assay to identify small molecule antagonists of the glucocorticoid receptor (GR) signaling pathway - cell viability counter screen (AID 720693); note: nearly all actives have a fitted effect of over 55% in size; note: potency is the fitted concentration of half-maximal effect
[2] = qHTS assay for identifying genotoxic compounds that show differential cytotoxicity against isogenic chicken DT40 cell lines with known DNA damage response pathways - wild type cell line (AID 743012); note: nearly all actives have a fitted effect of over 60% in size; note: potency is the fitted concentration of half-maximal effect
Method in brief: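 Wild-type DT40 cells (300/well) exposed to compounds for 40 hours at 37 C/5% CO2. Viability read by CellTiter-Glo luminescence after 30 min at room temperature.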

[3] = qHTS assay for identifying genotoxic compounds that show differential cytotoxicity against isogenic chicken DT40 cell lines with known DNA damage response pathways - Rev3 mutant cell line (AID 743014); note: nearly all actives have a fitted effect of over 55% in size; note: potency is the fitted concentration of half-maximal effect
[4] = qHTS assay to identify small molecule antagonists of the androgen receptor (AR) signaling pathway - cell viability counter screen (AID 743033; note: nearly all actives have a fitted effect of over 45% in size; note: potency is the fitted concentration of half-maximal effect)
[5] = qHTS assay to identify small molecule antagonists of the androgen receptor (AR) signaling pathway using the MDA cell line - cell viability counter screen (AID 743041; note: nearly all actives have a fitted effect of over 45% in size; note: potency is the fitted concentration of half-maximal effect)
Method in brief: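 MDA-kb2 AR-luc cells (MMTV-luciferase, AR/GR responsive) treated with compounds plus R1881 agonist for 16 h at 37C. CellTiter-Fluor added at 15.5 h; fluorescence read after 30 min in the same wells.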

[6] = target: Androgen receptor (Homo sapiens) (UniProt P10275); test: qHTS assay to identify small molecule agonists of the androgen receptor (AR) signaling pathway using the MDA cell line (AID 743040; note: nearly all actives have a fitted effect of over 20% in size); conditions: MDA-kb2 AR-luc cells, MMTV luciferase, 16 h; at 70.3 µM (top of the series); stronger effect = higher value
Method in brief: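 MDA-kb2 breast carcinoma cells carrying MMTV-luciferase (responsive to AR and GR), plated 5 h then treated 16 h with compounds at 37C, 0% CO2. Read-out was ONE-Glo luminescence after 30 min at room temperature.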

[7] = target: Androgen receptor (Homo sapiens) (UniProt P10275); test: qHTS assay to identify small molecule antagonists of the androgen receptor (AR) signaling pathway using the MDA cell line (AID 743042; note: nearly all actives have a fitted effect of over 55% in size)
Method in brief: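 MDA-kb2 breast carcinoma cells carrying MMTV-luciferase (AR/GR responsive) were co-treated with compounds and the agonist R1881 for 16 h at 37C. Inhibition read as ONE-Glo luminescence; CellTiter-Fluor fluorescence measured in parallel for cytotoxicity.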

[8] = target: Androgen receptor (Homo sapiens) (UniProt P10275); test: qHTS assay to identify small molecule antagonists of the androgen receptor (AR) signaling pathway (AID 743035; active = well fitted inhibition curve with a large enough effect in the signal ratio in the repeat runs, not every such curve was filed as active; the % refers to the signal ratio; note: potency is the fitted concentration of half-maximal effect)
Method in brief: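 HEK293 cells stably carrying UAS-beta-lactamase reporter, 2,000/well, given compounds plus R1881 agonist and incubated 16 h at 37C. LiveBLAzer B/G FRET substrate then added for 2 h at room temperature before fluorescence reading.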

[9] = target: Androgen receptor (Homo sapiens) (UniProt P10275); test: qHTS assay to identify small molecule agonists of the androgen receptor (AR) signaling pathway (AID 743036; active = well fitted activation curve with a large enough effect in the signal ratio in the repeat runs, with a control signal flat, not every such curve was filed as active; the % refers to the signal ratio)
Method in brief: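 Agonist activity was scored by beta-lactamase reporter fluorescence in stably transfected HEK293 cells exposed to compounds for 16 h at 37C and 5% CO2. Substrate loading took 2 h at room temperature.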

[10] = qHTS assay for identifying genotoxic compounds that show differential cytotoxicity against isogenic chicken DT40 cell lines with known DNA damage response pathways - Rad54/Ku70 mutant cell line (AID 743015); note: nearly all actives have a fitted effect of over 60% in size; note: potency is the fitted concentration of half-maximal effect

Androgen receptor (Homo sapiens), sequence (P10275 whole entry, looked up): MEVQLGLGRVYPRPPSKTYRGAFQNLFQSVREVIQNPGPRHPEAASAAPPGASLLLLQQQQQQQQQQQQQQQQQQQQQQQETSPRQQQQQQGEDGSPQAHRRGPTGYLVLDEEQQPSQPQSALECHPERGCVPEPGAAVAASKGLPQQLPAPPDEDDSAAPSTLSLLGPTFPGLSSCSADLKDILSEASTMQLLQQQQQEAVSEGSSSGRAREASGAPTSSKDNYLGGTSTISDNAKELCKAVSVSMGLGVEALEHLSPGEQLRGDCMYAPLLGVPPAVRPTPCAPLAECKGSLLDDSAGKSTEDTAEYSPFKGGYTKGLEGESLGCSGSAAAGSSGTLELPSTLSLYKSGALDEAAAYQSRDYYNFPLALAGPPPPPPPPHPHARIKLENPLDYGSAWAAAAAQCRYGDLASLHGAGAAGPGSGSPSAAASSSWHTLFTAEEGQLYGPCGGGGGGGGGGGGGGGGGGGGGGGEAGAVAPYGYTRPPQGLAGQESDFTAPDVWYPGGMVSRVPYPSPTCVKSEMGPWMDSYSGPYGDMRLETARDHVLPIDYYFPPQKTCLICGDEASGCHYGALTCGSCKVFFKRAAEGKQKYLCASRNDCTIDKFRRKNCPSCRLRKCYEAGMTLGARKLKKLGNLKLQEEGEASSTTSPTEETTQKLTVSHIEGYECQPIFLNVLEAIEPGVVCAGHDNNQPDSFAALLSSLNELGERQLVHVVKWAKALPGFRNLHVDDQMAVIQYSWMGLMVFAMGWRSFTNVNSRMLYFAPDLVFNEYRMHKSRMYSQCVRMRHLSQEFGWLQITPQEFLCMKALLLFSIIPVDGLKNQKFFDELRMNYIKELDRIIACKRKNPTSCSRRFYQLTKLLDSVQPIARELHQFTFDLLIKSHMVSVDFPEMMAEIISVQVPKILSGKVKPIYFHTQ

SMILES: C[N+](C)(C)CC(=O)O
- Potency [1]: inactive
- Potency [2]: inactive
- Potency [3]: inactive
- Potency [4]: inactive
- Potency [5]: inactive

SMILES: COC(=O)Nc1nc2ccccc2[nH]1
- Potency [1]: inactive
- Potency [2]: 9.69 µM (active) and 8.63 µM (active)
- Potency [3]: 6.11 µM (active) and 6.86 µM (active)
- Potency [4]: inactive
- activity change [6]: 0.968% (inactive) and 4.32% (inactive)
- Potency [5]: inactive
- Potency [7]: inactive

SMILES: NN=C(N)N
- Potency [1]: inactive
- Potency [2]: inactive
- Potency [4]: inactive
- Potency [5]: inactive

SMILES: CC(C)=CC1C(C(=O)OCN2C(=O)C3=C(CCCC3)C2=O)C1(C)C (centres undefined)
- Potency [1]: inactive
- Potency [2]: 43.3 µM (active)
- Potency [3]: inactive
- Potency [4]: inactive
- Potency [8]: 43.6 µM (active)
- Potency [9]: inactive
- activity change [6]: 7.43% (inactive) and -10.5% (inactive)
- Potency [5]: inactive
- Potency [7]: inactive

SMILES: CCOP(=S)(OCC)OP(=S)(OCC)OCC
- Potency [1]: inactive
- Potency [3]: inactive
- Potency [10]: inactive
- Potency [4]: inactive
- Potency [8]: inactive
- Potency [9]: inactive
- activity change [6]: -0.0098% (inactive)
- Potency [5]: inactive
- Potency [7]: inactive

SMILES: CC1CC(=O)O1 (centres undefined)
- Potency [1]: inactive
- Potency [3]: inactive
- Potency [4]: inactive
- Potency [5]: inactive

SMILES: O=S(=O)(O)C(F)(F)C(F)(F)C(F)(F)C(F)(F)C(F)(F)C(F)(F)C(F)(F)C(F)(F)F
- Potency [1]: inactive
- Potency [3]: 61.1 µM (active) and 48.6 µM (active)
- Potency [4]: inactive
- Potency [5]: inactive

SMILES: Nc1ncn[nH]1
- Potency [1]: inactive
- Potency [3]: inactive
- Potency [10]: inactive
- Potency [4]: inactive
- Potency [5]: inactive

SMILES: CC(C)CON=O
- Potency [1]: inactive
- Potency [3]: inactive
- Potency [10]: inactive
- Potency [4]: inactive
- Potency [5]: inactive

SMILES: CC(C)(C#N)N=NC(C)(C)C#N
- Potency [1]: inactive
- Potency [3]: inactive
- Potency [10]: inactive
- Potency [4]: inactive
- Potency [5]: inactive

SMILES: CCCCOC(=O)COC(=O)c1ccccc1C(=O)OCCCC
- Potency [1]: inactive
- Potency [3]: inactive
- Potency [10]: inactive
- Potency [4]: inactive
- Potency [5]: inactive

SMILES: CCCCC(C#N)(Cn1cncn1)c1ccc(Cl)cc1 (centres undefined)
- Potency [1]: inactive
- Potency [3]: 60.9 µM (active) and 19.3 µM (active)
- Potency [10]: 60.9 µM (active)
- Potency [4]: inactive
- Potency [5]: inactive

SMILES: O=C1Nc2ccc(Cl)cc2C(c2ccccc2)=NC1O (centres undefined)
- Potency [1]: inactive
- Potency [4]: inactive
- Potency [5]: inactive

SMILES: CCCCCCCCCc1ccc(O)cc1
- Potency [5]: inactive

SMILES: CCNc1nc(Cl)nc(NC(C)(C)C#N)n1
- Potency [1]: inactive
- Potency [3]: inactive
- Potency [4]: inactive
- Potency [5]: inactive

SMILES: ClC(Cl)=C(Cl)C(Cl)=C(Cl)Cl
- Potency [1]: inactive
- Potency [3]: inactive
- Potency [4]: inactive
- Potency [5]: inactive

SMILES: CCOC(=O)c1ccccc1N
- Potency [1]: inactive
- Potency [3]: inactive
- Potency [4]: inactive
- Potency [5]: inactive

SMILES: Cc1cccc(N=Nc2ccc(N(C)C)cc2)c1
- Potency [1]: inactive
- Potency [3]: inactive and 27.3 µM (active)
- Potency [10]: inactive and 27.3 µM (active)
- Potency [4]: inactive
- Potency [5]: inactive

SMILES: CCNCC
- Potency [1]: inactive
- Potency [3]: inactive
- Potency [10]: inactive
- Potency [4]: inactive
- Potency [5]: inactive

SMILES: CC(C)COC(=O)c1ccccc1C(=O)OCC(C)C
- Potency [1]: inactive
- Potency [10]: 48.6 µM (active)
- Potency [4]: inactive
- Potency [5]: inactive

SMILES: CCCCCCCCCC(CC)c1ccc(S(=O)(=O)O)cc1 (centres undefined)
- Potency [4]: inactive
- Potency [5]: inactive

SMILES: CCC[CH2][Sn]([Cl])([CH2]CCC)[CH2]CCC
- Potency [1]: 1.1 µM (active)
- Potency [3]: 434 nM (active) and 344 nM (active)
- Potency [10]: 487 nM (active) and 386 nM (active)
- Potency [4]: 618 nM (active) and 1.1 µM (active)
- Potency [5]: 1.22 µM (active) and 2.17 µM (active)

SMILES: C[N+](C)(C)C
- Potency [1]: inactive
- Potency [3]: inactive
- Potency [4]: inactive
- Potency [5]: inactive

SMILES: Cl
- Potency [1]: inactive
- Potency [3]: inactive and 48.6 µM (active)
- Potency [10]: inactive
- Potency [4]: inactive
- Potency [5]: inactive

SMILES: Brc1ccc(Br)cc1
- Potency [1]: inactive
- Potency [3]: inactive
- Potency [4]: inactive
- Potency [5]: inactive

SMILES: N#CC(c1ccccc1)c1ccccc1
- Potency [1]: inactive
- Potency [3]: inactive
- Potency [4]: inactive
- Potency [5]: inactive

SMILES: OC(c1ccc(Cl)cc1)(c1cncnc1)c1ccccc1Cl (centres undefined)
- Potency [1]: inactive
- Potency [3]: 35 µM (active) and 6.86 µM (active)
- Potency [10]: 49.4 µM (active) and 6.11 µM (active)
- Potency [5]: inactive

SMILES: Clc1ccc(C(Cl)(Cl)Cl)cc1
- Potency [1]: inactive
- Potency [3]: inactive
- Potency [10]: inactive
- Potency [4]: inactive
- Potency [5]: inactive

SMILES: CCCCCCCCCCCCCl
- Potency [1]: inactive
- Potency [3]: inactive
- Potency [10]: inactive
- Potency [4]: inactive
- Potency [5]: inactive

SMILES: NC(=O)CN1CCCC1=O
- Potency [1]: inactive
- Potency [3]: inactive
- Potency [4]: inactive
- Potency [5]: inactive

SMILES: CN(C)c1ccccc1
- Potency [1]: inactive
- Potency [3]: inactive
- Potency [10]: inactive
- Potency [4]: inactive
- Potency [5]: inactive

SMILES: O=C1C(Cl)=C(Cl)C(=O)c2ccccc21
- Potency [1]: 21.9 µM (active) and 19.5 µM (active)
- Potency [3]: 972 nM (active) and 969 nM (active)
- Potency [10]: 2.18 µM (active) and 545 nM (active)
- Potency [4]: 4.91 µM (active) and 7.76 µM (active)
- Potency [5]: inactive
